Bioassay records (PubChem)
Sampled rows, rich in hits. Any-hit rate of the full collection: about 4.7%.
D1 PAM: potentiators of human D1 dopamine receptor | HEK293 TREx D1 cells, calcium flux, dopamine EC20 potentiation | 360,000 tested, 0.036% active | P21728 | potentiation, % at 10 µM | AID 504651; in the data active = potentiation above about 30%
TRHR agonist: TRH receptor (human) agonism | P34981 | TRHR cells, calcium flux fluo-8, FDSS agonist mode | 360,000 tested, 0.18% active | activation, % at 2 µM
Target sequence (P34981 whole entry, looked up): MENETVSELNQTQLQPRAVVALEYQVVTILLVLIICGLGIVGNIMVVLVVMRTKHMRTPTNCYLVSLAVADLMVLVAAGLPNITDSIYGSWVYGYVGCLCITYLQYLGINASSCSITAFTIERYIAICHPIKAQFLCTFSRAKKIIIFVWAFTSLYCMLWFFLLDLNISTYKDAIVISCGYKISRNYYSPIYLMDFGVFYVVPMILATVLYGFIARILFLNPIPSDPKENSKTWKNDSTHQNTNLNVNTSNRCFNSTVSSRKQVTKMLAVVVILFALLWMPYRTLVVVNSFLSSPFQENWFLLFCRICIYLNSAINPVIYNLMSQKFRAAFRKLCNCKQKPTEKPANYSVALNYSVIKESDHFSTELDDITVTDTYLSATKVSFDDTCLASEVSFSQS
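In this calcium-flux screen, cells bearing human TRHR are dye-loaded with fluo-8, baselined for 10 cycles, then exposed to library compounds; positive kinetic calcium responses during the agonist phase mark hits, with TRH as control.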
D1 ag: human D1 receptor agonism. P21728. HEK293 T-REx D1 cells, calcium flux, agonist mode. activation, % at 2 µM. 360,000 tested, 1% active. AID 504660
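Tetracycline-induced HEK293 TREx D1 cells, force-coupled to calcium signalling, were dye-loaded with a no-wash calcium kit. Compound was pin-added after a 10 s baseline. Fluorescence was read kinetically at 1 cycle/s for 180 s, with calcium rises flagged as agonism.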
D1 antagonist: antagonists of human D1 dopamine receptor; P21728; HEK293 TREx D1 cells, calcium flux, dopamine EC80; hits give low values; activity change, negative = inhibition, % at 10 µM; 360,000 tested, 3.2% active; in the data active = activity change below about -30%
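Cells carrying a force-coupled, tetracycline-inducible human D1 receptor report calcium flux. Each well gets a 10 s baseline, compound with 180 s monitoring, then an EC80 dopamine stimulus with a second 180 s kinetic read.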
TRHR PAM: TRH receptor (human) allosteric enhancement; P34981; TRHR cells, fluo-8 calcium fluorescence, EC20 TRH enhancement; enhancement, % at 2 µM; 360,000 tested, 0.66% active; AID 493056; in the data active = enhancement above about 30%
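Enhancer read-out: after compound pinning and an initial kinetic agonist-mode read, an EC20 of TRH (10 nM final) was injected and fluo-8 calcium signal (Ex 480/Em 530) followed at 1 s/cycle for 100 cycles in TRHR-expressing cells.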
A number is an active result; i = inactive; nt = not tested or not shown. Rule as the data show it, unless noted: active = activation above about 30%; inactive = the rest.

SMILES	D1 PAM	TRHR agonist	D1 ag	D1 antagonist	TRHR PAM
CCOC(=O)c1cncc(C#CCOC(=O)Nc2ccc(OC(F)(F)F)cc2)c1	i	i	i	-34	i
O=C(CSc1nccn1Cc1ccco1)Nc1cc(C(F)(F)F)ccc1Cl	i	i	i	i	i
Cc1ccc(C)c(NC(=O)CN2CCSc3ccc(S(=O)(=O)N4CCCC4)cc32)c1	i	i	i	i	i
Cc1cccc(-c2nc(CN3CCCC(C(=O)NCCc4ccc(Cl)cc4)C3)c(C)o2)c1 (stereo not drawn)	i	i	i	i	34
O=S(=O)(Nc1cc(Br)cc2cccnc12)c1ccccc1	i	i	i	i	i
CC(C)N(C(=O)CN1CCN(C(=O)C2COc3ccccc3O2)CC1)C(C)C (stereo not drawn)	i	i	i	i	i
Cc1ccc(NC(=O)CN(C)S(=O)(=O)c2cccs2)cc1F	i	i	i	-37	i
Cc1ccc2c(c1)C(c1ccc(F)cc1)N(C(=O)COc1ccc(Cl)cc1Cl)CC(=O)N2 (stereo not drawn)	i	i	i	i	i
CC(=O)N1c2ccccc2C(C)(c2ccc(C)cc2)CC1(C)C (stereo not drawn)	i	i	55.5	i	i
CCOc1ccc(NS(=O)(=O)c2ccc(C(=O)NCC3(N(C)C)CCCCC3)cc2)cc1	i	i	i	i	i
Cc1cccc(C)c1-n1ncc(C(=O)Nc2ccc3c(c2)OCCO3)c1C1CCN(C(=O)OC(C)(C)C)CC1	i	i	i	i	i
O=C1/C(=C/c2ccc(O)c(O)c2)Oc2cc(O)ccc21	i	i	46	i	i
O=C(CSc1ncc2c(n1)-c1cc(Cl)ccc1N(Cc1ccccc1)S2(=O)=O)Nc1ccc(F)cc1F	i	i	i	i	i
CSc1ccc(S(=O)(=O)Nc2ccc3c(c2)OCCO3)cc1	i	i	i	-30	i
COc1ccc2oc(=O)c(C(=O)N3CCN(C(=O)c4ccccc4)CC3)cc2c1	i	i	i	i	i
CC(=O)c1ccc(-n2c(C)c(C(C)=O)c3cc(O)ccc32)cc1	i	i	i	i	i
O=C(c1ccccc1)N1CCC(CC2CC(c3cccc(Br)c3)=NO2)(C(=O)NCC2CCCCC2)CC1 (stereo not drawn)	i	i	i	-53	i
N#Cc1nc(Nc2cccc([N+](=O)[O-])c2)nc(NC2CCCC2)n1	i	i	i	i	i
CCN(CC)C(=O)C1CCN(S(=O)(=O)c2ccc3oc4ccccc4c3c2)CC1	i	i	i	-35.5	i
Cc1ccc(NC(=O)c2c(C)oc3ncn(CC(C)C)c(=O)c23)nc1	i	i	i	i	31
COc1ccc(OC)c(NC(=O)C2CCN(c3cc(-c4ccccc4)nc4ncnn34)CC2)c1	i	i	i	i	i
CCN1/C(=C/c2ccc3cc(C)ccc3[n+]2CC)Sc2cc(C)c(C)cc21	i	i	i	i	i
CC(=O)Nc1nonc1-c1nc2ccccc2n1Cc1ccccc1Br	i	i	i	-69.7	i
O=C(Nc1ccc2oc(-c3cccnc3)nc2c1)c1ccc(-c2cccc(OC(F)(F)F)c2)o1	i	i	i	i	i
C=CCOc1ccc(Br)cc1CNC(C)(C)CO	i	i	i	-42.2	i
SMILES	D1 PAM	TRHR agonist	D1 ag	D1 antagonist	TRHR PAM
CC(C)C(=O)NC(c1ccc([N+](=O)[O-])cc1)c1c(O)ccc2ccccc12 (stereo not drawn)	i	i	i	-31.9	i
CC(OC(=O)c1cnccn1)C(=O)Nc1nc(-c2cccc([N+](=O)[O-])c2)cs1 (stereo not drawn)	i	i	i	-32	i
COc1cc(C(=O)N2CCC(c3nc4ccccc4o3)CC2)cc(OC)c1OC	i	i	i	i	i
CCOc1ccc(CCNC(=O)Cn2nc(CC)n3c(cc4ccccc43)c2=O)cc1	i	i	i	-43.0	i
CCN(CC)c1ccc2cc(C(N)=O)c(=O)oc2c1	i	i	32.4	i	i
CC1(C)SC(=S)N(/N=C/c2ccccc2)C1N(O)C(=O)Nc1ccc([N+](=O)[O-])cc1 (stereo not drawn)	i	i	i	-37	i
CCOc1ccccc1NC(=O)COC(=O)CN(C)S(=O)(=O)c1ccc(C)cc1	i	i	i	-45.1	i
CC(=O)N1CCc2cc(S(=O)(=O)NC(Cc3ccccc3)C(=O)Nc3ccc(C)cc3C)ccc21 (stereo not drawn)	i	i	i	i	i
CCCNc1nc(C)cc(-c2cc(C(=O)NCc3ccccc3)on2)n1	i	i	i	-30.2	i
NS(=O)(=O)c1ccc(Nc2nc(-c3cccc([N+](=O)[O-])c3)cs2)cc1	i	i	i	-30.6	i
CCOC(=O)c1ccc(S(=O)(=O)NCCN(CC)CC)cc1	i	i	i	i	i
O=S(=O)(c1ccccc1)N1CCc2ccccc2C1	i	i	i	i	i
O=C(Nc1ccc(Cl)c(Cl)c1)N(Cc1c[nH]c2ccccc12)C1CCCCC1	i	i	i	i	i
OCCOc1ccc(CN2CCCC(N3CCN(c4ccc(F)cc4)CC3)C2)cc1 (stereo not drawn)	i	i	i	-42.9	i
Clc1ccc2c(c1)C(N1CCNCC1)Cc1ccccc1S2 (stereo not drawn)	i	i	i	-86.4	i
Cc1ccc(-c2nc(CN3CCCC(C(=O)N4CCOCC4)C3)c(C)o2)cc1 (stereo not drawn)	i	i	i	-34	i
O=C(CN1C(=O)NC(Cc2ccccc2)C1=O)Nc1ccc(F)cc1 (stereo not drawn)	i	i	i	-86.3	i
CCC(=O)Nc1cc(-c2cccc(C)c2)nn1-c1ccccc1	i	i	i	i	i
CCOc1ccc(S(=O)(=O)Nc2ccc3c(c2)N(C(C)=O)CCC3)cc1	i	i	i	-32	i
Cn1c(Nc2ccccc2)nc2ccccc21	i	i	i	-45.6	i
Cc1cc(Cl)ccc1OC(C)C(=O)NN=C1CCCCCC1 (stereo not drawn)	nt	i	i	-31	i
CC1CC(C)(C)CC2(C1)NC(=O)N(CC(=O)Nc1c(F)cccc1F)C2=O (stereo not drawn)	nt	i	i	i	i
COc1ccc(C)cc1-n1nnc(C(=O)Nc2cccc(SC)c2)c1C	i	i	i	i	i
CC(C(=O)N1CCOCC1)(c1ccccc1)c1ccccc1	i	i	i	-34	i
CCOC(=O)Cc1c(C)nc2c(-c3ccc(OC)c(OC)c3)c(C)nn2c1C	i	i	i	i	i
SMILES	D1 PAM	TRHR agonist	D1 ag	D1 antagonist	TRHR PAM
Cc1ccc(Cl)cc1Nc1nn2c(=O)c3ccc(C(=O)NC(C)c4ccccc4)cc3nc2s1 (stereo not drawn)	i	i	i	-54.3	i
CC(C)N(Cc1nc2ccccc2[nH]1)C(C)C	i	i	i	-34	i
CSc1ncc(Cl)c(C(=O)Nc2nnc(SC)s2)n1	i	i	i	i	i
c1ccc2c(CNCCN3CCOCC3)cccc2c1	i	i	i	-32	i
Cn1cc(-c2cc3n(n2)CCC(=O)N3CCCC(=O)NCc2ccc(F)cc2)c2ccccc21	i	i	i	-33	i
CCc1cccc(NC(=O)C(NS(=O)(=O)c2ccc3nc(C)sc3c2)C(C)C)c1 (stereo not drawn)	i	i	i	i	i
O=C(Nc1c2c(nn1-c1cccc(Cl)c1)CS(=O)C2)c1ccc2c(c1)OCO2 (stereo not drawn)	i	i	i	-36	i
